This is part of a sample that, as a whole, favours compounds with a hit. Of some 83,000 tested, about 20% had one in any assay.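 Single-dose data. Exposure time 48 hours. Values below 10 considered active.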 Calls of active or inactive are those of the source.

Data on 38 compounds can be found in PubChem BioAssay (NCI).

This test has as its system BT-549 breast. Nature of the test: NCI-60 one-dose screen, 48 h (100 = growth as untreated, 0 = no growth, -100 = all killed). As to conditions: 10 µM unless noted.
As to `CC1(C)c2[nH]c3ccccc3c2C[C@]2(C)[C@H]3C(=O)C=C4[C@@H]5C[C@@](C)(C(N)=O)CC[C@]5(C)CC[C@@]4(C)[C@]3(C)CC[C@@H]12`, the growth is 70.7% (inactive).
On to `C[C@H]1[C@H](C)CC[C@]2(C(=O)NCC#CCN3CCN(C)CC3)CC[C@]3(C)C(=CC[C@@H]4[C@@]5(C)Cc6c([nH]c7ccccc67)C(C)(C)[C@@H]5CC[C@]43C)[C@H]12`, for which the growth is 99.6% (inactive).
With `CC(=O)O[C@@H]1C2CCC3C(CC[C@@]4(C)C3CC[C@@H]4C(C)N(C)C)[C@@]2(C)CC[C@@H]1NC(=O)C=C(C)C` (stereo partly drawn) the figure was 26.4% (inactive); with `CCN1C(=O)N(CC)C2Nn3c(s/c(=C\c4ccc(OC)cc4)c3=O)=NC21` (stereo not drawn), 62.9% (inactive); with `CN1CCC(=C(c2ccccc2)c2ccccc2)C(c2ccccc2)C1` (stereo not drawn), 97.1% (inactive).
With `O=C(Cc1ccccc1)NNc1nc(Cl)nc(N2CCN(C(c3ccccc3)c3ccccc3)CC2)n1` the figure was 99.3% (inactive).
The value for `N#CC(C#N)=Cc1cc2ccccc2nc1Oc1ccc(C(F)(F)F)cc1` was 96.2% (inactive); that for `COc1cc(/C=C\c2cc(OC)c(OC)c(OC)c2)cc(N)c1OC` was 75.9% (inactive); that for `COc1cccc(-c2nc3occn3c2-c2ccnc(NCCCNS(=O)(=O)c3ccc(C(F)(F)F)cc3)n2)c1` was 93.4% (inactive).
As for `O=C(O)c1ccc2c(c1)C(=O)N(Cc1ccccc1)C2=O`, the growth was 98.6% (inactive).
With `C=C(C)[C@@H]1CC[C@]2(C(=O)N3CCN(C)CC3)CC[C@]3(C)[C@H](CC[C@@H]4[C@@]5(C)CC[C@H](O)C(C)(C)[C@@H]5CC[C@]43C)[C@@H]12` the figure was -51.8% (active); with `Cn1cc(-c2nc(-c3c[nH]c4c(Cl)nccc34)cs2)c2cc(Br)ccc21`, 95.7% (inactive); with `O=S(=O)(NCCCNc1nccc(-c2c(-c3cccc(F)c3)nc3sccn23)n1)c1cccc(F)c1`, 33.3% (inactive).
With `Cn1c(N2NC(=O)C(N=Nc3ccc(S(N)(=O)=O)cc3)C2=O)nc(-c2ccco2)c(C#N)c1=O` (stereo not drawn) the figure was 109% (inactive); with `NC(=S)N1N=C(c2ccccc2)CC1c1cn(-c2ccccc2)nc1-c1ccc(OCc2ccccc2)cc1` (stereo not drawn), 113% (inactive).
With `CCCCOc1ccc(/C(C)=N/Nc2cc(C)nc3ccc(Br)cc23)cc1` the figure was 107% (inactive); with `CN(C)CC(O)c1ccc(/C=C/c2ccc(Cl)cc2)cc1` (stereo not drawn), 78.8% (inactive).
With `CC(=O)Nc1cccc(-c2ccc3c(c2)NC(=O)/C3=C\c2ccc[nH]2)c1`, the growth was 43.2% (inactive).
With `O=C(Nc1ncc(Cc2cc(Cl)ccc2Cl)s1)c1cccs1` the figure was 74.6% (inactive); with `N#C/C(=C\c1ccc([N+](=O)[O-])s1)c1nc2cc(Cl)ccc2s1`, -6.72% (active).
With `CCN(Cc1ccccc1)c1ccc(C=O)cc1` the figure was 95.1% (inactive); with `CCN1CCN(CCNc2nccc(-c3c(-c4cccc(OC)c4)nc4occn34)n2)S1(=O)=O`, 111% (inactive); with `CNC(=O)c1cc(Cn2nc(C)c(NC(=O)Nc3ccc(Cl)c(C(F)(F)F)c3)c2C)ccn1`, 98.6% (inactive).
The value for `CC1(C)CC(=O)C2=C(C1)N(c1ccc(F)cc1F)C(N)=C(C#N)C2c1cc(Br)ccc1F` (stereo not drawn) was 106% (inactive).
For `CCC(CC)NCC(C)(C)O`, the growth is 106% (inactive).
The value for `COCCCN1CC(O)=C(c2nc(-c3ccc(C)cc3)cs2)C1=N` was 103% (inactive).
With `CC(=O)N1c2ccccc2NC2=C(C(=O)NC2(C)C)C1c1ccco1` (stereo not drawn) the figure was 86% (inactive).
With `Cc1c(C(=O)NCCC(=O)NO)sc2ncnc(Nc3ccc(F)c(Cl)c3)c12` the figure was 114% (inactive); with `COc1ccc(C(=O)c2cc(C)c(OC)c(C)c2)c(OC)c1OC(=O)C(Cl)Cl`, 11.4% (inactive); with `COc1ccc(-c2[nH][nH]c(=O)c2-c2nc3ccccc3s2)cc1`, 97.6% (inactive).
In the case of `CN(C)c1ccc(Nc2c3ccccc3nc3cc(NC(=O)CCN4CCCC4)ccc23)cc1`, the growth was 23.6% (inactive).
As for `CCOC(=O)c1ccc2c(c1)ncn2-c1ccc(NC(=O)Nc2cccc(C)c2)cc1`, the growth was 115% (inactive).
With `C/C=C(\C)C(=O)NC1=CC[C@@]2(C)C(=CCC3C2CC[C@@]2(C)C3CC[C@@H]2C(C)N(C)C)C1=O` (stereo partly drawn) the figure was 37.6% (inactive); with `COc1ccc(NC(N)=NCCCOc2ccc(F)cc2)cc1`, 67.3% (inactive).
Take `Cc1cc2nc3c4cc(C=O)ccc4n(CCN(C)C)c3nc2cc1C`: the growth is 53.6% (inactive).
In the case of `CC(=O)N1N=C(c2ccc(-n3ccc(C(F)(F)F)n3)c(F)c2)CC1c1ccc[nH]1` (stereo not drawn), the growth is 111% (inactive).
Regarding `Brc1ccc(Nc2csc(-c3ccccn3)n2)cc1`, the growth is 101% (inactive).
With `Cc1ccc(C(=O)/C(=C\c2ccc([N+](=O)[O-])cc2)S(=O)Cc2ccc(F)cc2)cc1` (stereo not drawn) the figure was -0.818% (active).
